{
  "source": "PubChem BioAssay AID1508600",
  "about": "(Functional Genomics Laboratory (NCATS/FGL), 2020)",
  "note": "In all, about 53,000 sequences went through this assay and about 3,700 (7%) were called active. The entries come from a sample that favours actives as a whole. A number with no mark means an inactive call.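 The calls were made as follows: active = gene knockdowns whose robust z-score for IL-1 alpha signal is at least 2 or at most -2, so actives lie on both sides; inactive = the rest.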",
  "data": [
    {"assay": "Components of the Cytosolic LPS Sensing Pathway: Gene Identification via Genome-wide siRNA Screen;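 also: robust z of the log signal after scaling to non-targeting control siRNA wells of the plate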", "settings": "RAW264.7 macrophages, IL-1a HTRF, actives lie on both sides, screened at 100 nM (by protocol), cells primed 5 h with Pam3CSK4 first", "outline": "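RAW264.7 mouse macrophages reverse-transfected with single siRNAs (100 nM final) for 48h, primed with Pam3CSK4 for 5 hours, then transfected with LipidA for 24 hour. Supernatant IL-1a read by HTRF; values normalized to negative-control median, log-transformed robust z-scores.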", "values": [
      {"sequence": "GCCAGUGUCCCUAAUAAGGTT against Ager", "z-score": 0.2},
      {"sequence": "GACGAUUCUCUGUUGGUGUTT against Hcrt", "z-score": 0.577},
      {"sequence": "CCUUUGAGCCAGUUAUUUATT against Slc25a27", "z-score": 0.366},
      {"sequence": "CCAAUGCCGCCAGAAGUUATT against Siah2", "z-score": 0.295},
      {"sequence": "CCUGCAAUCAAAACAUCAATT against Vmn1r10", "z-score": 1.13},
      {"sequence": "GGACUUGGGUCAUUGUGAGTT against Grpel1", "z-score": -0.93},
      {"sequence": "GGCUGUGAAAAAACUAGAATT against Serpina1e", "z-score": -0.359},
      {"sequence": "GCACCGACCACCAAAUCUATT against Prol1", "z-score": 0.65},
      {"sequence": "CGGAAGUAAAAAGAACUACTT against Olfr1321", "z-score": "3.01 (active)"},
      {"sequence": "GGAUCAUCUAUACAGCACATT against Tgfb1i1", "z-score": -1.85},
      {"sequence": "CGCCUACAGCUCUAUCUUATT against 2700062C07Rik", "z-score": 1.05},
      {"sequence": "GGAAUCUUUAGACCAUCUCTT against Myh1", "z-score": "5.3 (active)"},
      {"sequence": "CCGUGAAAAAAUUAAACAGTT against Slk", "z-score": 0.338},
      {"sequence": "GCCGUUCAUUUCAACCGUGTT against Wdr5", "z-score": -0.0339},
      {"sequence": "CCUUUCAUACCUUAGGUUATT against Slc25a44", "z-score": -0.42},
      {"sequence": "GCGUGAGCUAAUGUUCACATT against Agpat2", "z-score": -0.255},
      {"sequence": "GCUUUUGCUACAAGUGUAUTT against Cop1", "z-score": -0.593},
      {"sequence": "GCUCCUAUCCACAAUGCUGTT against Radil", "z-score": -0.0853},
      {"sequence": "GGCCGGAGCUUACGAUUUUTT against Camk2d", "z-score": 0.309},
      {"sequence": "GGUGUUUUCUGUGUAACCATT against Tlx1", "z-score": -0.843},
      {"sequence": "GCUUGAUAUAGUAUCCUUUTT against Prpf38b", "z-score": "-2.05 (active)"},
      {"sequence": "GGAGCCUUUAAUCUCAUUATT against Wbp1", "z-score": -0.463},
      {"sequence": "GGGACAGAGCCGAAAGAGUTT against Mrpl33", "z-score": -1.39},
      {"sequence": "GGGUUUCAUUAAAUUUCCUTT against Cyp2g1", "z-score": "-2.06 (active)"},
      {"sequence": "GGAAGAAACAUGUAUCAUGTT against Tff1", "z-score": 0.556},
      {"sequence": "GGCUUGAUCAUGACUUAAATT against Armc8", "z-score": 0.638},
      {"sequence": "GCAUAAUGGAUGGAAAGUCTT against Tasp1", "z-score": 1.1},
      {"sequence": "GGUGACUGGUUUGUUGCUUTT against Pstk", "z-score": -1.39},
      {"sequence": "GGAAAAAUGGAAACCUAAGTT against Nipal3", "z-score": 1.16},
      {"sequence": "GCUUUACUCCCUAAAUUCATT against Dmrt3", "z-score": 0.755},
      {"sequence": "GGGCUCUACUAUUUUUUUUTT against Polh", "z-score": "-2.68 (active)"},
      {"sequence": "GGUCUAUGAAGAGAAGACUTT against Mtres1", "z-score": 0.8},
      {"sequence": "GGACUUGGAGUUUCGUAAATT against Lmnb1", "z-score": "2.92 (active)"},
      {"sequence": "GGUGGACCUGCACUUUACCTT against Fam135b", "z-score": 0.67},
      {"sequence": "GGACAAGAAUAAGUACAACTT against Rpl5", "z-score": -0.918},
      {"sequence": "GAGGAAGACACUUUUCCUGTT against Atp23", "z-score": 0.765},
      {"sequence": "GGCCAGGAGAAGAUUGAACTT against Ccdc42", "z-score": 0.00447},
      {"sequence": "CCAGUUCCGGUCAGAUUAUTT against Gnal", "z-score": -1.55},
      {"sequence": "GCCCGCCUAUUUGAAAGCATT against Zfp740", "z-score": 0.839},
      {"sequence": "GGUCAAAGUUAUGCAAUGUTT against Rp9", "z-score": "-2.02 (active)"},
      {"sequence": "GGAAGUAAAGAGGAUCUCATT against Vat1l", "z-score": -0.678},
      {"sequence": "CCAGCUCUCGAUUCCAUCATT against Fem1a", "z-score": 0.615},
      {"sequence": "GCACCAUUAAGGUUGCCAATT against Nudt11", "z-score": -1.16},
      {"sequence": "GGAGUAUGUGGAAUGUCUATT against Creb3l1", "z-score": -0.903},
      {"sequence": "GGACUUAGACAUCCACCUCTT against Llcfc1", "z-score": -1.64},
      {"sequence": "GGUUGUCGCCAGAAUCAAGTT against Slc9a3r2", "z-score": "2.28 (active)"},
      {"sequence": "GGAUGUGCUGACCUUACAGTT against Gaa", "z-score": "2.35 (active)"},
      {"sequence": "GGAGAAGUCAUGAAACAAATT against Prkn", "z-score": 0.349},
      {"sequence": "GAGAAACUAUGGCUGAAAATT against Klk1", "z-score": 0.439},
      {"sequence": "GCACUUAUACUACUUAGUUTT against Abca8a", "z-score": "2.4 (active)"},
      {"sequence": "GCAACAUCGUAUGUUAAUGTT against Slc9a4", "z-score": 0.0571},
      {"sequence": "GGAAGAAGCUGAGGAAAGCTT against Spata1", "z-score": 0.15},
      {"sequence": "GCCAAGAAAAUCAAGUCUCTT against Pknox2", "z-score": 0.892},
      {"sequence": "CCGAGUAAGUUUAACUAAGTT against Lrrc39", "z-score": -0.501},
      {"sequence": "GGCGUGUCUUGAUAGAAAUTT against Tesmin", "z-score": 0.652},
      {"sequence": "GGCUAUAGCAGCACAUUGGTT against Ylpm1", "z-score": "2.57 (active)"},
      {"sequence": "GGCUCAGAAGAAAAUGGAUTT against Kcnk4", "z-score": 0.166},
      {"sequence": "CCAUCACGGAUAAUCAUCGTT against 4931417E11Rik", "z-score": -1.65},
      {"sequence": "GGCUUGACCUGCGUCUUCATT against 1700001P01Rik", "z-score": 0.736},
      {"sequence": "GGAGGAAGAGAUUUUAAACTT against Rps8", "z-score": 0.158},
      {"sequence": "GCAGUUAACUACGUUGCAATT against Zranb2", "z-score": -0.44},
      {"sequence": "CCUACUCAAAUGAAGUUGUTT against Cdk17", "z-score": -0.384},
      {"sequence": "GGAGAAUAAUAAGCUGGAATT against Hap1", "z-score": 0.12},
      {"sequence": "CCAGUGAUUAUCUUUAAUGTT against Slc9c1", "z-score": -0.435},
      {"sequence": "GGGUUAUGAAGAAGCUCCUTT against Olfr1262", "z-score": -1.52},
      {"sequence": "CCGUGGAUUGUGGAAUAAUTT against Xpnpep3", "z-score": -1.39},
      {"sequence": "GCGAAUGUAGUGUAUUAUGTT against Prkd1", "z-score": 0.259},
      {"sequence": "GGAAUUUGAAACUUACGGCTT against Oc90", "z-score": 0.379},
      {"sequence": "GGUAUUCUGGCAAGACCACTT against Aatf", "z-score": 1.31},
      {"sequence": "GGAAGGACAGACAGACAAGTT against Pxt1", "z-score": 0.165},
      {"sequence": "CCCAGAACACCGUAUACUUTT against Itga3", "z-score": "3.95 (active)"},
      {"sequence": "GGGAAACAAAAAAGAUUUCTT against Ptpn13", "z-score": 0.619},
      {"sequence": "GGACUUGAACUGAAAAGUUTT against D830013H23Rik", "z-score": 1.01},
      {"sequence": "GGAAGGUCAAGUCUUUUCUTT against Tesk1", "z-score": 1.46},
      {"sequence": "CGCAGGACAUUUGGUUUUGTT against Ssxb2", "z-score": "2.88 (active)"},
      {"sequence": "CCCUUGAACAUUCUACUCUTT against 1700012A03Rik", "z-score": -0.955},
      {"sequence": "CGAUGACAUCAGGAUUGUUTT against Adgrg7", "z-score": -0.124},
      {"sequence": "GCUAUGUGAAUUUGUAUGATT against Parp11", "z-score": 0.398},
      {"sequence": "GGAGUCUCCAAUGAAAUGUTT against Kcnma1", "z-score": -0.464},
      {"sequence": "CCCUCAACCUCCAACCACATT against Ceacam1", "z-score": "-2.15 (active)"},
      {"sequence": "GGAAACAUUAGAAUCUUGUTT against Lin52", "z-score": "-2.23 (active)"},
      {"sequence": "GCAAAAGCGGGUCAAAAAATT against Lrrc72", "z-score": "2.27 (active)"},
      {"sequence": "GGAGGGAAAACCACAAGACTT against Dppa4", "z-score": 0.514},
      {"sequence": "GCCCAUCUUAGCAUUCUCUTT against Aldh4a1", "z-score": -1.91},
      {"sequence": "GCAACGUGUCUUUUCAAACTT against P2ry10b", "z-score": -0.223},
      {"sequence": "GGAGUAGCAGAGCUUCUGGTT against S100a8", "z-score": 0.642},
      {"sequence": "GCAACAAAUUUGAAUCAGATT against Chic2", "z-score": -0.185},
      {"sequence": "GGAGCUAGAUAGGAAAAAATT against Vill", "z-score": -1.44},
      {"sequence": "GAUUGUGCCUUAUCUCUAATT against Vmn1r203", "z-score": 1.28},
      {"sequence": "GGUAUGCAUGAACAUAAUGTT against Prl7c1", "z-score": 0.788},
      {"sequence": "GCGAGCUUUAACCUUUCCATT against Olfr1028", "z-score": "-2.49 (active)"},
      {"sequence": "CCUCUUAUAUGCAUGUGGCTT against Olfr410", "z-score": "-2.13 (active)"},
      {"sequence": "GGAAACUUCUUCCCGGUUGTT against Gsdmc", "z-score": 1.16},
      {"sequence": "GGUACUACUGUGGCUAAGCTT against 1700120K04Rik", "z-score": "2.71 (active)"},
      {"sequence": "GGCAAACUCGGGUAUACACTT against Mybpc1", "z-score": 0.394},
      {"sequence": "CCUAUGCAUCAGACCUUUGTT against Nedd9", "z-score": "2.7 (active)"},
      {"sequence": "CCUGUGCUCUUAUUAUCAATT against Rpp14", "z-score": 0.693},
      {"sequence": "GCUGUUGUAACCAUAACAGTT against Ntsr1", "z-score": 0.439},
      {"sequence": "GCCUGACGAAGGUUUCUAUTT against Neo1", "z-score": -0.114},
      {"sequence": "GGUAAAAAGUACAAGUGGGTT against Slc17a5", "z-score": -0.909},
      {"sequence": "CCUUCAAGUACUUUCUCCGTT against Dcakd", "z-score": 1.22},
      {"sequence": "GGAAAACACACUUUUCUUUTT against Thap2", "z-score": -0.119},
      {"sequence": "GGACUUUGUCACCAUGACGTT against Pef1", "z-score": 0.105},
      {"sequence": "GGAAGUACUCUGAAGAUUCTT against Kdm5b", "z-score": -1.83},
      {"sequence": "GGUGGUUUGUGUUACAUUUTT against Ifnar2", "z-score": "2.38 (active)"},
      {"sequence": "GCAUAAGGAUAUAGCAUUATT against Ctla4", "z-score": -0.72},
      {"sequence": "GGAGAAAGACAACUUCCUATT against Clec7a", "z-score": 0.239},
      {"sequence": "GGACCUAAAGAAUUCAUCGTT against Unc79", "z-score": 0.109}
    ]}
  ]
}
